Our source for the PXC50 values is ChEMBL document CHEMBL3988442, “University of Dundee, Small-Polar-MMV Screening Library” (2021).

Bounds are passed on as bounds.

This assay concerns the target T1, Methionyl-tRNA synthetase, putative (Leishmania donovani (strain BPK282A1)) (UniProt E9BF75).
T1 sequence (whole entry): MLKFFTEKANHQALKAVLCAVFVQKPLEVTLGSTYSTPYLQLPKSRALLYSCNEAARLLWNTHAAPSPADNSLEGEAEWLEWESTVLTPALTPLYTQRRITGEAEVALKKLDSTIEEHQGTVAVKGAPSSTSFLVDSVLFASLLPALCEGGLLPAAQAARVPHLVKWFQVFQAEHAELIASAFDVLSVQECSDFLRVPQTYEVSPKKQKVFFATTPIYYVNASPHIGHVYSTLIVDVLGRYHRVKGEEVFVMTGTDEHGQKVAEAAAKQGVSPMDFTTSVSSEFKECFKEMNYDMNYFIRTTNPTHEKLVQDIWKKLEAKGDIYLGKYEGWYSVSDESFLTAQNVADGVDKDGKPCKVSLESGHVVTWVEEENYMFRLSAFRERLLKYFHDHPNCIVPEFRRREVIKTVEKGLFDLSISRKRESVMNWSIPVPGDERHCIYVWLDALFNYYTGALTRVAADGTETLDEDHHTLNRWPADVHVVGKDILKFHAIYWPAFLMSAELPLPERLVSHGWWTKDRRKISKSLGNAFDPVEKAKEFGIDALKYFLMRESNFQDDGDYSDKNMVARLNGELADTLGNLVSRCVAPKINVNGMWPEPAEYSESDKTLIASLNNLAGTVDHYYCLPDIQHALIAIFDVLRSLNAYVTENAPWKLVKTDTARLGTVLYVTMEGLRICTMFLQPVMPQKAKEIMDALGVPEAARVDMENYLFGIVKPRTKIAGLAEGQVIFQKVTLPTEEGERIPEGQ
The experiment in a line: Leishmania donovani Methionine tRNA synthetase (LdMetRS):v7. Dose response assay. It counts as functional. More on the design: conc 80 nM, time 150 minutes.

Take `Cn1ncc2c(NC3CCOCC3)nc(Nc3ccc(F)c(F)c3)nc21`: the PXC50 (BOTTOM 5.374646893, HILLSLOPE 1.78968519, MAX_EFFECT 52.27272727, TOP 55.59803221) was 4.65; the PXC50 (BOTTOM 9.100238565, HILLSLOPE 1.237667708, MAX_EFFECT 69.82591876, TOP 73.93326352) turned out to be 5.4; the PXC50 (MAX_EFFECT 40.52863436) was less than 4.
Take `c1ccc(CNc2ncc(CN3CCCN4CCC[C@H]4C3)cn2)cc1`: the PXC50 (BOTTOM -0.610075864, HILLSLOPE 1.031656218, MAX_EFFECT 61.9047619, TOP 100.0) stood at 4.18; the PXC50 (BOTTOM -1.183822823, HILLSLOPE 1.053099151, MAX_EFFECT 65.67425569, TOP 100.0) turned out to be 4.24; the PXC50 (MAX_EFFECT 60.86956522) was less than 4.
With `Cn1ncc2c(NCCO)nc(Nc3cccc(C(F)(F)F)c3)nc21`, the PXC50 is less than 4 (MAX_EFFECT 33.39622642), less than 4 (MAX_EFFECT 39.26940639) and less than 4 (MAX_EFFECT 40.60721063).
`CNS(=O)(=O)CCNc1nc(NCCO)c2cnn(C)c2n1` registered a PXC50 (MAX_EFFECT 5.780346821) of less than 4, a PXC50 (MAX_EFFECT 6.392694064) of less than 4 and a PXC50 (MAX_EFFECT 15.28301887) of less than 4.
Consider `Cn1ncc2c(NCC(C)(C)O)nc(Nc3ccc(F)c(F)c3)nc21`, for which the PXC50 is, setting by setting: (BOTTOM 2.756167144, HILLSLOPE 0.998486082, MAX_EFFECT 82.64150943, TOP 95.06215472) 4.8; (BOTTOM -1.483509386, HILLSLOPE 0.96789371, MAX_EFFECT 77.86259542, TOP 87.31089032) 4.95; (BOTTOM -2.002010489, HILLSLOPE 0.709003451, MAX_EFFECT 80.70175439, TOP 108.677252) 4.69.
Take `CNC(=O)CNc1nc(Nc2ccc(F)c(F)c2)nc2c1cnn2C`: the PXC50 turned out to be 4.45 (BOTTOM -2.014141631, HILLSLOPE 0.719425381, MAX_EFFECT 67.11798839, TOP 100.0); 4.36 (BOTTOM -2.647341189, HILLSLOPE 0.864486673, MAX_EFFECT 64.80686695, TOP 100.0); 4.35 (BOTTOM -5.796593818, HILLSLOPE 0.871793388, MAX_EFFECT 66.50831354, TOP 100.0).
As for `Cc1nc(CN(C)CC2CCCN2c2cccnn2)nc2ccccc12` (centres undefined), the PXC50 came out at 4.46 (BOTTOM 6.94309251, HILLSLOPE 1.363298468, MAX_EFFECT 83.49834983, TOP 100.0); 4.21 (BOTTOM 8.751319867, HILLSLOPE 2.615595336, MAX_EFFECT 78.85304659, TOP 100.0); 4.37 (BOTTOM -1.910835363, HILLSLOPE 2.399208882, MAX_EFFECT 79.71014493, TOP 90.01694606).
In the case of `Cn1ncc2c(NCCS(C)(=O)=O)nc(Nc3ccc(F)c(F)c3)nc21`, the PXC50 by setting is: (MAX_EFFECT 19.95249406) less than 4; (MAX_EFFECT 30.90128755) less than 4; (MAX_EFFECT 33.0754352) less than 4.
In the case of `c1ccc(CN2CCC(CCNc3ncnc4c3CCNCC4)C2)cc1` (centres undefined), the PXC50 reads like this: (BOTTOM 0.940952942, HILLSLOPE 0.875315482, MAX_EFFECT 60.13864818, TOP 100.0) 4.15; (BOTTOM 1.061688445, HILLSLOPE 1.57945515, MAX_EFFECT 59.73154362, TOP 100.0) 4.12; (BOTTOM -6.676814726, HILLSLOPE 1.817914846, MAX_EFFECT 63.88888889, TOP 100.0) 4.17.
For `CC(C)CCNc1nnc(C(C)C)s1`, the PXC50 by setting is: (MAX_EFFECT 4.081632653) less than 4; (MAX_EFFECT 6.479859895) less than 4; (MAX_EFFECT 7.971014493) less than 4.
In the case of `Cn1nc(Cn2ccnc2)c2c1CN(c1nccs1)C2`, the PXC50 runs as follows: (BOTTOM 0.559364067, HILLSLOPE 0.919078395, MAX_EFFECT 71.42857143, TOP 99.25901822) 4.44; (BOTTOM -1.637231388, HILLSLOPE 0.873521348, MAX_EFFECT 76.08695652, TOP 100.0) 4.55; (BOTTOM -15.97247073, HILLSLOPE 2.274903325, MAX_EFFECT 57.26795096, TOP 100.0) 4.1.
On to `OCCNc1nc(Nc2cccc(OC(F)(F)F)c2)nc2ccsc12`, for which the PXC50 is 4.23 (BOTTOM -3.252318024, HILLSLOPE 0.711277169, MAX_EFFECT 57.23140496, TOP 100.0); less than 4 (MAX_EFFECT 49.7098646); less than 4 (MAX_EFFECT 49.77973568).
In the case of `Cc1nc(C)n(CC2CCCN2Cc2nc(C)c3ccccc3n2)n1` (centres undefined), the PXC50 (BOTTOM 0.925302431, HILLSLOPE 1.017320837, MAX_EFFECT 67.36111111, TOP 99.90284223) was 4.31; the PXC50 (BOTTOM 1.588399375, HILLSLOPE 1.270951942, MAX_EFFECT 69.49740035, TOP 100.0) came to 4.3; the PXC50 (BOTTOM 6.646518839, HILLSLOPE 0.950758055, MAX_EFFECT 62.41610738, TOP 100.0) worked out at 4.2.
For `COc1ccc(C)cc1CN1CCC(c2cc3ncccc3cn2)CC1`, the PXC50 by setting is: (BOTTOM 4.302486836, HILLSLOPE 1.43779927, MAX_EFFECT 88.21490468, TOP 100.0) 4.58; (BOTTOM 8.282667515, HILLSLOPE 1.048150925, MAX_EFFECT 85.90604027, TOP 109.7015184) 4.5; (BOTTOM -10.94583239, HILLSLOPE 1.338598097, MAX_EFFECT 90.27777778, TOP 104.5409309) 4.59.
In turn, `O=C(CCNC(=O)c1ccccc1F)NCCNc1cccnc1` showed a PXC50 (MAX_EFFECT 3.623188406) of less than 4, a PXC50 (MAX_EFFECT 4.761904762) of less than 4 and a PXC50 (MAX_EFFECT 5.779334501) of less than 4.
On to `O=C(CCc1n[nH]c2c1CCCC2)N1C[C@@H]2CC[C@H](C1)N(CC1CC1)C2`, for which the PXC50 reads like this: (BOTTOM 12.11622841, HILLSLOPE 1.527540497, MAX_EFFECT 61.47110333, TOP 100.0) 4.08; (BOTTOM -0.508945456, HILLSLOPE 1.017254843, MAX_EFFECT 57.14285714, TOP 100.0) 4.12; (BOTTOM -1.441363941, HILLSLOPE 1.01121357, MAX_EFFECT 60.86956522, TOP 100.0) 4.2.
For the compound `Cc1cc(C)n(C2CN(CC(=O)N(C)Cc3cnn(C)c3)C2)n1`, the PXC50 (BOTTOM 1.685263138, HILLSLOPE 1.431243041, MAX_EFFECT 59.07590759, TOP 100.0) was found to be 4.06; the PXC50 (MAX_EFFECT 33.33333333) was less than 4; the PXC50 (MAX_EFFECT 44.80286738) was less than 4.
As for `CNc1nc(Nc2ccc(F)c(F)c2)nc2c1cnn2C`, the PXC50 by setting is: (BOTTOM 0.870209489, HILLSLOPE 0.808254997, MAX_EFFECT 89.4026975, TOP 100.0) 5.22; (BOTTOM 6.300791226, HILLSLOPE 0.864616698, MAX_EFFECT 89.69957082, TOP 97.1703974) 5.16; (BOTTOM -2.296989521, HILLSLOPE 0.747850258, MAX_EFFECT 89.3111639, TOP 97.09484857) 5.35.
